By inhibition is commonly meant the share of the control response that was lost under treatment.

Structures are written as SMILES. Among all 2,400 compounds or so, about 2,200 (92%) were called active.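 Rule for the calls: active = mean inhibition over triplicate runs exceeds the cutoff derived for the earlier primary screen (cut at about 25% in these data); inactive = the rest.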 The set was probably picked from earlier hits. The list shows a part of the results.

The target in this experiment is Platelet-activating factor acetylhydrolase IB subunit alpha2 (Homo sapiens) (UniProt P68402). Kind of experiment: PAFAH1B2 inhibitors, confirmation, biochemical, fluorescence polarization, FP-rhodamine probe, triplicate (AID 493034).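 Note: 0% = enzyme with DMSO and 100% = wells lacking PAFAH1B2 protein; inhibitors lower polarization by leaving the probe unbound.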 The following applies: recombinant PAFAH1B2, FP-rhodamine probe fluorescence polarization; at 3.39 µM; hits give high values. (In general: Polarisation of emitted light reports the rotation of a fluorescent probe.)
Platelet-activating factor acetylhydrolase IB subunit alpha2 (Homo sapiens), sequence (P68402 whole entry, looked up): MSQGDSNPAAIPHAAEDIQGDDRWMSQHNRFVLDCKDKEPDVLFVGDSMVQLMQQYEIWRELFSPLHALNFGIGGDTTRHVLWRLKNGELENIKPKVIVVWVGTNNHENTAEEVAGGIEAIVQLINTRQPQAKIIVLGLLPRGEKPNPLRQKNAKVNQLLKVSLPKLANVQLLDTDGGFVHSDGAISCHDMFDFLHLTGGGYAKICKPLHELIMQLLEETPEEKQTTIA
For `CC(Oc1ccc2c(-c3ccccc3)cc(=O)oc2c1)C(=O)NC(Cc1c[nH]c2ccc(O)cc12)C(=O)O` (stereo not given), the inhibition is 55.9% (active).

For `O=C(O)CN1C(=O)C2C3CC(C2C1=O)C1C(c2ccccc2)c2sc(=O)[nH]c2SC31` (stereo not given), the inhibition was 59.3% (active). The figure for `O=C(NNS(=O)(=O)c1cccc(Cl)c1)c1cc(-c2ccc(F)cc2)nc2ccccc12` is 48.9% (active). In the case of `O=C(/C=C/c1ccccc1)CC(O)(c1ccccc1)C(F)(F)F` (stereo not given), the inhibition is 38.1% (active). The figure for `CCN(Cc1ccccc1)c1ccc(/C=N/NS(=O)(=O)c2cccc([N+](=O)[O-])c2)cc1` is 63.5% (active); for `S=c1[nH]nc(-c2ccc(Cl)cc2)n1Cc1ccccc1` it is 32% (active); for `O=C(C[C@@H]1C/C=C\C[C@@H](Cc2ccc(F)cc2)C(=O)OC[C@H]2CCCN2C1=O)N[C@H](CO)Cc1ccccc1` it is 32.1% (active).

As to `Cc1ccc(SCc2cn3c(C)csc3n2)cc1`, the inhibition was 59.7% (active). The figure for `CN(Cc1ccccc1)C(=O)CN1CCN(S(=O)(=O)c2ccc(Cl)c(Cl)c2)CC1` is 22.8% (inactive). As to `S=C(NCCc1ccc(Cl)cc1)NC1CC1`, the inhibition was 40.9% (active). The figure for `CCC1=NN2C(=N)/C(=C\c3cccn3-c3ccc(Cl)cc3)C(=O)N=C2S1` is 36.4% (active); for `Cc1ccc(S(=O)(=O)Nc2ccccc2-c2ccccc2NS(=O)(=O)c2ccc(C)cc2)cc1` it is 43.8% (active).

For `Cc1ccc(NS(=O)(=O)c2cc([N+](=O)[O-])ccc2NNC(=S)Nc2cccc(Cl)c2)c(C)c1`, the inhibition was 30.2% (active). The figure for `CCCCCCCCCCCC(=O)O` is 21.5% (inactive); for `O=C(O)C1=C[C@H](c2ccc(C(F)(F)F)cc2)C[C@H](OCc2ccc(CO)cc2)O1` it is 26% (active).

Take `Cc1ccc(S(=O)(=O)N2[C@@H](c3ccc(Cl)cc3)C(C(=O)O)=CC[C@H]2c2ccc(Cl)c(Cl)c2)cc1`: the inhibition is 85.8% (active). Take `N=C(N)c1ccc(N=Nc2c(O)ccc3c2[nH]c2ccccc23)cc1`: the inhibition was 33.4% (active). The figure for `C[C@H](CO)N1C[C@H](C)[C@@H](CN(C)C(=O)Nc2ccc(C(F)(F)F)cc2)Oc2c(NC(=O)Nc3ccccc3)cccc2C1=O` is 42.3% (active); for `CC(C)(C)CC(C)(C)c1ccc(O)c(CN2CCN(CCC#N)CC2)c1` it is 32.4% (active). The figure for `CCN(C(=O)CSc1nnc(-c2ccc3c(c2)OCO3)o1)C1CCS(=O)(=O)C1` (stereo not given) is 1.27% (inactive).

Turning to `N#C/C(=C/c1cn[nH]c1-c1ccc(Br)cc1)C(=O)O`, the inhibition was 20.3% (inactive).

Take `Nc1nn(S(=O)(=O)c2ccccc2)cc1-c1ccc([N+](=O)[O-])cc1`: the inhibition is 24% (inactive). The figure for `C=CCSc1n[nH]c2nc3c(c(=O)n12)C1(CCCC1)Cc1ccccc1-3` is 46.3% (active); for `N#Cc1c(N)[nH]c2ccc(Sc3ccccc3)cc12` it is 33.8% (active); for `CN(C)C(=O)NC1CCCCCCCCCCC1` it is 22.7% (inactive). As for `CCCCN(CC)C(=O)Cc1c(C(=O)O)[nH]c2ccc(Cl)cc12`, the inhibition was 41.1% (active). The figure for `O=C1C(c2ccccc2)NC(=S)N1C1CCCCC1` (stereo not given) is 20.2% (inactive).

`O=c1[nH]c2cc(Cl)ccc2c(O)c1-c1cccc(Oc2ccccc2)c1`: the inhibition is 27.1% (active). The figure for `O=C(O)CN1C(=O)C2C3CC(C2C1=O)C1C(c2ccc(F)cc2)c2sc(=O)[nH]c2SC31` (stereo not given) is 54.6% (active); for `O=C(O)c1ccc(Cl)c(S(=O)(=O)N(Cc2ccccc2)c2ccc(F)cc2)c1` it is 22.7% (inactive). The figure for `CC(C)(C)OC(=O)[C@H]1[C@H](c2ccc([N+](=O)[O-])cc2)C2(C(=O)c3ccccc3C2=O)C2c3ccccc3C=NN21` (stereo not given in full) is 73.7% (active); for `Cc1ccc(NC(=O)O/N=C/c2ccc(Br)cc2)cc1` it is 15.5% (inactive). The figure for `Cc1nc(N)nc(N)c1/C=C/C(C)(C)c1ccc(Cl)cc1` is 66.2% (active); for `CC(OC(=O)C1=COCCO1)C(=O)Nc1ncc(Cl)cc1Cl` (stereo not given) it is 3.49% (inactive). As to `Clc1ccc(SCCCCn2ccnc2)cc1`, the inhibition was 62.5% (active). The figure for `CC(C)(C)NC(=O)C(=O)NNC(=O)COc1ccc(Br)cc1` is 23.5% (inactive); for `O=C(C[C@@H]1C/C=C\C[C@@H](Cc2ccc(F)cc2)C(=O)OC[C@@H]2CCCN2C1=O)NCCO` it is 26.9% (active). The figure for `Oc1cc2c(cc1O)CN(C(=S)NCCc1ccc(Cl)cc1)CCC2` is 55.2% (active). The figure for `COc1ccccc1N1CCN(S(=O)(=O)c2ccc(Cl)cc2)CC1` is 24.1% (inactive). Regarding `O=C(Nc1ccc(N2CCOCC2)cc1)C1(c2ccc(Cl)cc2)CCC1`, the inhibition is 78.4% (active). The figure for `Nc1nc(-c2cccc(F)c2)cs1` is 36.3% (active); for `CCOc1cc2[nH]c(=O)n(CCCC(=O)NCc3ccc(OC)cc3)c(=O)c2cc1OCC` it is 3.79% (inactive). The figure for `O=C(C[C@H]1C/C=C\C[C@@H](Cc2ccc(F)cc2)C(=O)OC[C@H]2CCCN2C1=O)N[C@@H](CO)Cc1ccccc1` is 35.2% (active); for `CCC(=O)Nn1cnc2c(c1=O)C1(CCCCC1)Cc1ccccc1-2` it is 19.9% (inactive). The figure for `Cc1ccc(NC(=O)CN(C)C(=O)c2ccc3[nH]c4c(c3c2)CC(C)CC4)cc1` (stereo not given) is 47.5% (active); for `O=C1N[C@@H](Cc2ccccc2)COC(=O)[C@@H](Cc2ccc(F)cc2)C/C=C\C[C@@H]1CC(=O)N(CCO)Cc1ccccc1` it is 37.2% (active).

As for `O=C(COC(=O)C1(c2ccc(F)cc2)CCCC1)N1CCN(C(=O)c2ccco2)CC1`, the inhibition was 20.3% (inactive). The figure for `CCc1ccc(-c2cc(C(=O)Nn3cnnc3)c3ccccc3n2)cc1` is 30.2% (active). The figure for `CCOCCCNC(=O)Cc1c(C(=O)O)[nH]c2ccc(Cl)cc12` is 26.3% (active); for `CCN(C(=O)COC(=O)c1cc(NS(=O)(=O)c2ccc(Cl)c([N+](=O)[O-])c2)ccc1O)C1CCCCC1` it is 36.1% (active). The figure for `O=C(O)COc1ccccc1-c1nc(-c2ccccc2)c(-c2ccccc2)[nH]1` is 24% (inactive); for `O=C(COC(=O)C12CC3CC(CC(C3)C1)C2)NNC(=O)c1ccccc1` it is 21.4% (inactive); for `Cc1cc(N2CCCC2=O)cc(C)c1S(=O)(=O)NCCOc1ccc(C(C)(C)C)cc1` it is 33.7% (active). With `O/N=C/c1ccc2ccccc2c1`, the inhibition was 43.9% (active).

On to `CCOC(=O)N1CCN(C(=O)c2ccccc2NC(=O)COc2ccccc2)CC1`, for which the inhibition is 1.01% (inactive). The figure for `O=C(O)CCn1cc(/C=C/C(=O)c2ccc(Cl)cc2)c(-c2cccc(Br)c2)n1` is 47.4% (active). Regarding `NC(=O)c1c(NC(=O)CN2CCN(S(=O)(=O)c3ccccc3)CC2)sc2c1CCC2`, the inhibition is 1.51% (inactive). The figure for `COc1cc(Cl)cc(C(c2c(C(=O)O)[nH]c3ccccc23)c2c(C(=O)O)[nH]c3ccccc23)c1O` is 71% (active); for `CC1(C)C(=O)N(c2ccccc2)C1c1ccccc1O` (stereo not given) it is 36.5% (active).

Consider `O=C(O)CC/C(=C\c1ccc(N2CCOCC2)c([N+](=O)[O-])c1)c1nc2ccccc2s1`, for which the inhibition is 91.2% (active). The figure for `COc1cccc(/C=N/N2CCN(c3ccc(Cl)cc3)CC2)c1OC` is 23.6% (inactive); for `CCc1ccc(S(=O)(=O)NCCc2csc(-c3ccccc3)n2)s1` it is 22.1% (inactive). `O=C(CNC(=O)c1cccc(Br)c1)N/N=C/c1cc(Br)cc(Br)c1O`: the inhibition is 33.1% (active). The figure for `CC(C)(c1ccc(O)cc1)c1ccc(O)cc1` is 42.2% (active); for `CC(=O)N1CCOc2ccc(S(=O)(=O)NCc3ccc(C)cc3)cc21` it is 23.4% (inactive); for `O=C(NNC(=O)C12CC3CC(CC(Cl)(C3)C1)C2)c1csc(N2CCOCC2)n1` it is 23% (inactive). The figure for `O=C(CN1CCN(S(=O)(=O)c2ccc(Cl)cc2)CC1)c1ccc(O)c(O)c1` is 33.2% (active); for `O=C(NCCSc1ncc(-c2ccc(F)cc2)[nH]1)c1ccc2c(c1)OCO2` it is 20.8% (inactive).

As to `CCC[C@@H]1CCCO[C@@](C(=O)NCc2ccccn2)(C(F)(F)F)C1`, the inhibition is 20% (inactive). For the compound `O=C1NC[C@@H](c2ccccc2)OC(=O)[C@H](Cc2ccc(F)cc2)CC/C=C/C[C@H]1CC(=O)N(CCO)Cc1ccccc1`, the inhibition was 52.6% (active).

With `Cc1ccc(S(=O)(=O)N2[C@@H](c3ccc(C(C)(C)C)cc3)C(C(=O)O)=CC[C@H]2c2cccc(Cl)c2)cc1`, the inhibition was 70.5% (active). The figure for `Cc1ccc2[nH]c(C(=O)O)c(NC(=O)[C@@H]3C[C@@H]3c3ccccc3)c2c1` is 17.5% (inactive); for `O=S(=O)(Nc1ncccn1)c1ccc(NC(=S)NCCc2ccc(Cl)cc2)cc1` it is 36.6% (active). The figure for `Cc1ccc(C)c(Cn2nnc3c(=O)[nH]c(C(=O)NCC4CCCO4)nc32)c1` (stereo not given) is 5.01% (inactive). The figure for `Cc1ccc(CNC(=O)Nc2ccc(Cl)cc2)cc1` is 1.92% (inactive); for `Cc1c(N=C2C=C(Br)C(=O)C(Br)=C2)c(=O)n(-c2ccccc2)n1C` it is 20.8% (inactive).

Regarding `Cc1nn(-c2ccccc2)c2c1CC(=O)Nc1ccccc1-2`, the inhibition was 23.1% (inactive).

Consider `O=C(COC(=O)CCSc1ccccc1)Nc1cc(F)ccc1F`, for which the inhibition was 10.5% (inactive).

As for `O=C(O)c1ccc(NS(=O)(=O)c2ccc(Cl)c(Cl)c2)cc1O`, the inhibition is 20.1% (inactive). The figure for `Cn1c(COc2ccc(Cl)cc2)nnc1SCc1ncc(-c2ccccc2)o1` is 22.4% (inactive). Consider `COC(=O)c1cc(NS(=O)(=O)c2ccc(N3CCCCCC3)c([N+](=O)[O-])c2)cc(C(=O)OC)c1`, for which the inhibition is 23.8% (inactive). The figure for `Cc1ccc([N+](=O)[O-])c(-c2n[nH]c(=S)n2-c2cccc(Cl)c2)c1` is 24% (inactive); for `C=CCO/N=C(\C)c1c(O)c(C)c(-c2ccccc2)n(-c2ccccc2)c1=O` it is 25.2% (active).

On to `Cc1ccc2c(c1)C=CC(C)N2C(=O)c1ccccc1` (stereo not given), for which the inhibition is 21.4% (inactive). The figure for `Cn1nc(C(=O)NCCc2ccc(Cl)cc2)c2c1-c1ccccc1S(=O)(=O)C2` is 23.3% (inactive). The figure for `CC1CCN(S(=O)(=O)c2ccc(NC(=O)[C@@H]3CCCC[C@@H]3C(=O)O)cc2)CC1` is 39.3% (active); for `CN1CCN(S(=O)(=O)c2ccc(Sc3nnnn3-c3ccccc3)c([N+](=O)[O-])c2)CC1` it is 41.1% (active); for `C=CC[C@H](CC(=O)N(CCO)Cc1ccccc1)C(=O)N[C@H](COC(=O)[C@@H](CC=C)Cc1ccc(F)cc1)Cc1ccccc1` it is 58% (active). The figure for `COC(=O)CSc1nnc(SCc2ccc(Cl)cc2)s1` is 20.6% (inactive); for `O=C(O)c1[nH]c2ccc(Br)cc2c1CCN1C(=O)c2cccc([N+](=O)[O-])c2C1=O` it is 41.5% (active). As to `O=S(=O)(NCc1ccc(Cl)cc1)c1ccc(Cl)nc1`, the inhibition is 22.4% (inactive). The figure for `N#CC(=C1C=CC(=NO)C(Cl)=C1)c1ccc(Cl)cc1` is 29.9% (active); for `COc1ccc(NC(=O)O/N=C/c2ccc(Br)cc2)cc1` it is 7.26% (inactive). On to `O=C(CCl)N(c1ccccc1)C1CCCCC1`, for which the inhibition is 29.2% (active). The figure for `O=c1[nH]c(NCCO)nc2c1C1(CCCC1)Cc1ccccc1-2` is 22.6% (inactive); for `C=C(C)C(COc1c2occc2cc2ccc(=O)oc12)OC(C)(C)C(O)COc1c2occc2cc2ccc(=O)oc12` (stereo not given) it is 67.4% (active); for `CC(CC(=O)NCCc1ccc(Cl)cc1)S(=O)(=O)c1ccc2c(c1)NC(=O)CO2` (stereo not given) it is 22.4% (inactive).

As for `CC(C)(C)n1cnc2cc(NCc3ccc(Br)cc3)ccc21`, the inhibition was 35.2% (active). For the compound `Nc1nc(C2CCCCC2)cs1`, the inhibition is 55.7% (active). The figure for `Cc1ccc(SCc2[nH]nc3c2C2(CCSCC2)C(C#N)=C(N)O3)cc1` is 32.9% (active).

Source of the values: PubChem BioAssay AID493034 (The Scripps Research Institute Molecular Screening Center, 2011).
